Measured values: the supplement of paper PMC10849652
The full data set covers some 8,800 targets. This sample favours those with a hit. About 0.5% of all pairs of compound and target were hits. Unmarked numbers belong to inactive results.

What was measured:
Test in all cases: log2 fold change, soluble protein after heating vs DMSO (PISA); higher = thermal stabilisation; K562 lysate, 10 uM; active = over 0.2 and 3.5 SD of the protein, either way, in both replicates (recomputed)
lapatinib = compound: CS(=O)(=O)CCNCc1ccc(-c2ccc3ncnc(Nc4ccc(OCc5cccc(F)c5)c(Cl)c4)c3c2)o1 [lapatinib]
How it was run: (§1)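 To prepare the extract, K562 pellets were dounce-homogenised in PBS pH 7.4 with 1 mM MgCl2, giving crude material at 1 mg/mL protein. This was treated with 10 μM compound for 30 min, then heated in aliquots for 3 min over 48°C-58°C before pooling and addition of NP-40 to 0.5% at 4°C. Centrifugation at 21,000xg for 90 min left soluble protein in the supernatant, which TMTpro 16plex LC-MS/MS quantified with equalised channel sums. Results are log-two fold changes in thermal stability compared with solvent controls, from duplicates.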

pictilisib = compound: CS(=O)(=O)N1CCN(Cc2cc3nc(-c4cccc5[nH]ncc45)nc(N4CCOCC4)c3s2)CC1 [pictilisib]
How it was run: as §1

crizotinib = compound: C[C@@H](Oc1cc(-c2cnn(C3CCNCC3)c2)cnc1N)c1c(Cl)ccc(F)c1Cl [crizotinib]
How it was run: as §1

[1] = compound: C[C@H](C1=CC=C(C=C1)C(=O)NC2=C3C=CNC3=NC=C2)N
How it was run: as §1

duvelisib = compound: C[C@H](Nc1ncnc2nc[nH]c12)c1cc2cccc(Cl)c2c(=O)n1-c1ccccc1 [duvelisib]
How it was run: as §1

gandotinib = compound: Cc1cc(Nc2cc(CN3CCOCC3)c3nc(C)c(Cc4ccc(Cl)cc4F)n3n2)n[nH]1 [gandotinib]
How it was run: as §1

tozasertib = compound: Cc1cc(Nc2cc(N3CCN(C)CC3)nc(Sc3ccc(NC(=O)C4CC4)cc3)n2)n[nH]1 [tozasertib]
How it was run: as §1

doramapimod = compound: Cc1ccc(-n2nc(C(C)(C)C)cc2NC(=O)Nc2ccc(OCCN3CCOCC3)c3ccccc23)cc1 [doramapimod]
How it was run: as §1

bafetinib = compound: Cc1ccc(NC(=O)c2ccc(CN3CC[C@H](N(C)C)C3)c(C(F)(F)F)c2)cc1Nc1nccc(-c2cncnc2)n1 [bafetinib]
How it was run: as §1

[2] = compound: Cc1cccc(CC(=O)N2CCc3c2ccc(-c2cn(C)c4ncnc(N)c24)c3F)n1
How it was run: as §1

nilotinib = compound: Cc1cn(-c2cc(NC(=O)c3ccc(C)c(Nc4nccc(-c5cccnc5)n4)c3)cc(C(F)(F)F)c2)cn1 [nilotinib]
How it was run: as §1

[3] = compound: Cc1nc(Nc2n[nH]c3c2CN(C(=O)N[C@H](CN(C)C)c2ccccc2)C3(C)C)c2sccc2n1
How it was run: as §1

dasatinib = compound: Cc1nc(Nc2ncc(C(=O)Nc3c(C)cccc3Cl)s2)cc(N2CCN(CCO)CC2)n1 [dasatinib]
How it was run: as §1

[4] = compound: Cc1ncc(-c2ccnc(Nc3ccc(S(C)(=O)=O)cc3)n2)n1C(C)C
How it was run: as §1

[5] = compound: Cn1cc(-c2ccc3c(c2)CCN3C(=O)Cc2cccc(C(F)(F)F)c2)c2c(N)ncnc21
How it was run: as §1

quisinostat = compound: Cn1cc(CNCC2CCN(c3ncc(C(=O)NO)cn3)CC2)c2ccccc21 [quisinostat]
How it was run: as §1

tipifarnib = compound: Cn1cncc1[C@@](N)(c1ccc(Cl)cc1)c1ccc2c(c1)c(-c1cccc(Cl)c1)cc(=O)n2C [tipifarnib]
How it was run: as §1

[6] = compound: NC(=O)Nc1cc(-c2cccc(F)c2)sc1C(=O)N[C@H]1CCCNC1
How it was run: as §1

[7] = compound: NC(=O)c1cnc(N[C@@H]2CCCC[C@@H]2N)nc1Nc1cccc(-n2nccn2)c1
How it was run: as §1

[8] = compound: NC1(c2ccc(-c3nc4ccn5c(=O)[nH]nc5c4cc3-c3ccccc3)cc2)CCC1
How it was run: as §1

Chain of UniProt O75880 (O75880 whole entry, looked up): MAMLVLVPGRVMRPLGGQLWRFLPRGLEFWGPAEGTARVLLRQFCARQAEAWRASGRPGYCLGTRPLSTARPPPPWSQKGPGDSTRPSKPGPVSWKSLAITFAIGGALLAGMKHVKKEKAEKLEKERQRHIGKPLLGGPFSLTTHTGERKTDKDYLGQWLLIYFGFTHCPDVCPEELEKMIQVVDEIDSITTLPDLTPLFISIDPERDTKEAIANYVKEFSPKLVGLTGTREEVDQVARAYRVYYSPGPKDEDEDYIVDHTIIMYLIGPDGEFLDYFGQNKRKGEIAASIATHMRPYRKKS
Chain of UniProt Q9H0R6 (Q9H0R6 whole entry, looked up): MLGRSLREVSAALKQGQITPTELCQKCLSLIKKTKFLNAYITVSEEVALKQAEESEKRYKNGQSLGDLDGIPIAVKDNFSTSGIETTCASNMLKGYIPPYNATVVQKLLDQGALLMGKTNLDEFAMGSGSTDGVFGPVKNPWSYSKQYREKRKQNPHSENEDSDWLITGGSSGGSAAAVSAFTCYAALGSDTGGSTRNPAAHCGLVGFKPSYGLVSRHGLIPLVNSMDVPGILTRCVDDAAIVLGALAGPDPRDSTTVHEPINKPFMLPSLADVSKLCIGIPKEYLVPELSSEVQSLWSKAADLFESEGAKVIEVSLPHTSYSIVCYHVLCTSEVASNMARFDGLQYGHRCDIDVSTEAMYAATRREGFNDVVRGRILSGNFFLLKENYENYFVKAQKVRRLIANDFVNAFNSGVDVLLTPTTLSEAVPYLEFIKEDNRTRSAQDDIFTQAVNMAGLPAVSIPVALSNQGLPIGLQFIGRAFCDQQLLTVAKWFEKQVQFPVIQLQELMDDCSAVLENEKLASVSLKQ
Chain of UniProt Q92930 (Q92930 whole entry, looked up): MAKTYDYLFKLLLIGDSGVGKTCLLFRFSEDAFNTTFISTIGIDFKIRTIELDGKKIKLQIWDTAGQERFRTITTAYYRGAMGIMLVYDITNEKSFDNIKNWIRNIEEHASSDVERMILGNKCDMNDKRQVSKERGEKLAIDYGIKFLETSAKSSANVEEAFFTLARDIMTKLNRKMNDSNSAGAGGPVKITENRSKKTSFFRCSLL
Chain of UniProt Q9NR31 (Q9NR31 whole entry, looked up): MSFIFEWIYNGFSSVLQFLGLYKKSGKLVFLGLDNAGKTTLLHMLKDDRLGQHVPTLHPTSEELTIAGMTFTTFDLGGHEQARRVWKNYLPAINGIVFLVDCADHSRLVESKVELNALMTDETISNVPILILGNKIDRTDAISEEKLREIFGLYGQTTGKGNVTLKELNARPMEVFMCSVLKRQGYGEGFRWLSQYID
Chain of UniProt Q9P0P0 (Q9P0P0 whole entry, looked up): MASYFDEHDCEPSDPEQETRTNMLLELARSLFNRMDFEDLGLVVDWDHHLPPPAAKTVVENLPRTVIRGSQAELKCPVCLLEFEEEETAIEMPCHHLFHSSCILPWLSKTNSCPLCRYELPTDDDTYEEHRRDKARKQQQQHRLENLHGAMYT
Chain of UniProt P51812 (P51812 whole entry, looked up): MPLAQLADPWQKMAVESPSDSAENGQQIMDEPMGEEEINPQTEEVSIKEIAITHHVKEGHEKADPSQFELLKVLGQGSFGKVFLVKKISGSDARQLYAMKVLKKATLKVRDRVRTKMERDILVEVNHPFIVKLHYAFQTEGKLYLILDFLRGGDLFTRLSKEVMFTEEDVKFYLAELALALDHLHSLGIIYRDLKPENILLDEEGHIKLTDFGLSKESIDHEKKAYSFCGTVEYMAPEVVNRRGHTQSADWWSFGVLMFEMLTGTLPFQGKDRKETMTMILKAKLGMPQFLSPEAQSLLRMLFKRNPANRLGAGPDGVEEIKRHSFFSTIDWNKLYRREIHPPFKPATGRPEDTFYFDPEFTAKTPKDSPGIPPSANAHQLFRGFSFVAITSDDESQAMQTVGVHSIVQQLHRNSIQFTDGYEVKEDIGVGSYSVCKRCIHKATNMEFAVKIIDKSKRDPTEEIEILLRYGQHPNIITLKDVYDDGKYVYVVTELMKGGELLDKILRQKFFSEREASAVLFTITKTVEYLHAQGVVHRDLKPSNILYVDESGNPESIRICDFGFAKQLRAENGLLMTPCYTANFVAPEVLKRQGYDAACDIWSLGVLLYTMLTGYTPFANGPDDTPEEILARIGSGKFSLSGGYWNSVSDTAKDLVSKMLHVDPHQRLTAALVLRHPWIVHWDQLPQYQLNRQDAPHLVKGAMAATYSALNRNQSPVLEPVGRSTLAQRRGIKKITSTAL
Chain of UniProt P51159 (P51159 whole entry, looked up): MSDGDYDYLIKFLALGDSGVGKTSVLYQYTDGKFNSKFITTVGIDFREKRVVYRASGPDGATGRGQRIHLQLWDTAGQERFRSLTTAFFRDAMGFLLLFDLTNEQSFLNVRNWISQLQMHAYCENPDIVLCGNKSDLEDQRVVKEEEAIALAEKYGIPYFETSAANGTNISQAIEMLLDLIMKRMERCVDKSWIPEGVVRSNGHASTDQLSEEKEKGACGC
Chain of UniProt O75150 (O75150 whole entry, looked up): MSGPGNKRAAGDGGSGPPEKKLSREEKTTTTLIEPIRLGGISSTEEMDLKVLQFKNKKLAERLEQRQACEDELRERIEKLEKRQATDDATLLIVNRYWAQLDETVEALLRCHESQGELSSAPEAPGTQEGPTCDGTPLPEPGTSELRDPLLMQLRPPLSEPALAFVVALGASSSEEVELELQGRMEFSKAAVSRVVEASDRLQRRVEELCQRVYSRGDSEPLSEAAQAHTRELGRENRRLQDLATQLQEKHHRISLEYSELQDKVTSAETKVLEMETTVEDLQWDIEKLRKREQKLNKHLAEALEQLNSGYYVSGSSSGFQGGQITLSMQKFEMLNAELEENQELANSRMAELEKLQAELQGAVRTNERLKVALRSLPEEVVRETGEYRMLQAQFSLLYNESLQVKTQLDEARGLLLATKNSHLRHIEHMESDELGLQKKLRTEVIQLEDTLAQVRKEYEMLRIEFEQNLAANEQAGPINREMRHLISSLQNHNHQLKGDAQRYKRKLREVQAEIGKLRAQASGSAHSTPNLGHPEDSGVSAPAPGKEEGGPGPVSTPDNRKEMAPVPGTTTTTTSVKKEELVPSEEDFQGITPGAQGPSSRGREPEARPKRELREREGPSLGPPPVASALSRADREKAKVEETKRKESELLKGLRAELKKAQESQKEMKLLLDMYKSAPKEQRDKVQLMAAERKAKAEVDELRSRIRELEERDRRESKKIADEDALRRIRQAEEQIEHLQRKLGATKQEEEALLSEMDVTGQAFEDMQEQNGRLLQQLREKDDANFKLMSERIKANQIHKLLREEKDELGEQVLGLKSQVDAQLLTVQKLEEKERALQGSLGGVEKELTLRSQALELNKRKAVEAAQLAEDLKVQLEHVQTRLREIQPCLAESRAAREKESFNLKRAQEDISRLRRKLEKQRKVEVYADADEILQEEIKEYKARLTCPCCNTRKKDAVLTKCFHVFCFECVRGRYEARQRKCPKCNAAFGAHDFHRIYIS
Chain of UniProt O14730 (O14730 whole entry, looked up): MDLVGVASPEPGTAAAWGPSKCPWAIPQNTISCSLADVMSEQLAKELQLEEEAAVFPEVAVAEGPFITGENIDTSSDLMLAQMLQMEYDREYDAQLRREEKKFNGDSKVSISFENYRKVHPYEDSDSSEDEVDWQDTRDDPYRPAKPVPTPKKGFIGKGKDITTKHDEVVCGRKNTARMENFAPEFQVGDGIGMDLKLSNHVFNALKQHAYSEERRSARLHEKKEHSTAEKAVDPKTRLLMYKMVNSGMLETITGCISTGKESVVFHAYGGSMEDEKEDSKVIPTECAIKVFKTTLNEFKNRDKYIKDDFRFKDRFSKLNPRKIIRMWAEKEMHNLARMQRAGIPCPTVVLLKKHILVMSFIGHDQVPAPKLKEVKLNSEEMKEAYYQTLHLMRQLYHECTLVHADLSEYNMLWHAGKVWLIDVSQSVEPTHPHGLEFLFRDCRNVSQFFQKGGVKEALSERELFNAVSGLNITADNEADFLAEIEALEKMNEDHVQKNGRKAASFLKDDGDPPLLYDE
Chain of UniProt Q9Y3T6 (Q9Y3T6 whole entry, looked up, one chain of several): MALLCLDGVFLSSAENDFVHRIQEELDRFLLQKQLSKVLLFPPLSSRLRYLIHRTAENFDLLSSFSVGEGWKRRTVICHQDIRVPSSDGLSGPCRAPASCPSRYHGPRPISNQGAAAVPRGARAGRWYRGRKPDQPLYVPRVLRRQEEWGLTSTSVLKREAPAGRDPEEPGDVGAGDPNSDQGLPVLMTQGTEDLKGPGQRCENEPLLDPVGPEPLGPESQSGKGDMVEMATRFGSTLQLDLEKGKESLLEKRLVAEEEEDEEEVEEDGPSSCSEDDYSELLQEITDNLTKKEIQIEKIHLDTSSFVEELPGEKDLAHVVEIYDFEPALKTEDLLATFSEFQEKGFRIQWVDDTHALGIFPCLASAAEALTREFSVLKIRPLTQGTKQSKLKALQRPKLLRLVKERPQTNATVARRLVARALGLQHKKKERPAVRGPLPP
Chain of UniProt P04844 (P04844 whole entry, looked up): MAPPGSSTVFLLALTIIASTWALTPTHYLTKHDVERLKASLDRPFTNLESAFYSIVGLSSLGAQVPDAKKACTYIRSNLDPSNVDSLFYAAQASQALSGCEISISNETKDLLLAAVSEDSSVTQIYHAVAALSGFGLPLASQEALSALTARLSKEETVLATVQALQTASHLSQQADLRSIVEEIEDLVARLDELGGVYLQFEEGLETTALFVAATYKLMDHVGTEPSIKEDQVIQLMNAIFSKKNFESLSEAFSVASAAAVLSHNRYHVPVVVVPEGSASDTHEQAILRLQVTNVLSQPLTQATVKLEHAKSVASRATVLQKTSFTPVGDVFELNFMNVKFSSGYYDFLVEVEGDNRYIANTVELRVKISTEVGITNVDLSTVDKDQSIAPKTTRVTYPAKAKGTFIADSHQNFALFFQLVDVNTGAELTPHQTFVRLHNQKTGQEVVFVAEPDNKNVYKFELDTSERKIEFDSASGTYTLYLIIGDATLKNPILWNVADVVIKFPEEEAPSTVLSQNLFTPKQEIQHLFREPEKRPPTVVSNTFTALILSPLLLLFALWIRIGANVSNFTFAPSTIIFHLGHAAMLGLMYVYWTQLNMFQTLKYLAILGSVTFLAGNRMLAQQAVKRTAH

Target | log2 fold change (lapatinib) | log2 fold change (pictilisib) | log2 fold change (crizotinib) | log2 fold change [1] | log2 fold change (duvelisib) | log2 fold change (gandotinib) | log2 fold change (tozasertib) | log2 fold change (doramapimod) | log2 fold change (bafetinib) | log2 fold change [2] | log2 fold change (nilotinib) | log2 fold change [3] | log2 fold change (dasatinib) | log2 fold change [4] | log2 fold change [5] | log2 fold change (quisinostat) | log2 fold change (tipifarnib) | log2 fold change [6] | log2 fold change [7] | log2 fold change [8]
RPN2 (UniProt P04844) | -0.048 | -0.006 | -0.004 | -0.074 | -0.003 | 0.039 | -0.003 | 0 | -0.032 | 0.06 | -0.011 | 0.005 | -0.008 | -0.013 | -0.006 | 0.049 | -0.015 | -0.001 | 0.011 | -0.003
RNF181 (UniProt Q9P0P0) | 0.079 | -0.069 | 0.049 | 0.057 | 0.028 | -0.042 | 0.054 | 0.057 | -0.03 | 0.01 | 0.023 | 0.027 | 0.013 | 0.007 | -0.004 | -0.027 | -0.03 | 0.006 | -0.01 | -0.023
RPS6KA3 (UniProt P51812) | -0.089 | 0.223 | -0.012 | -0.037 | -0.016 | 0.156 | 0.363 | -0.057 | -0.077 | -0.083 | -0.02 | 0.17 | -0.065 | 0.039 | 0.031 | -0.046 | -0.023 | 0.133 | 0.09 | 0.005
QRSL1 (UniProt Q9H0R6) | 0.038 | 0.044 | 0.031 | 0.105 | 0.044 | -0.04 | 0.044 | 0.003 | -0.227 | -0.022 | -0.022 | 0.031 | -0.018 | 0.069 | 0.07 | -0.054 | -0.002 | 0.034 | -0.02 | -0.031
SCO1 (UniProt O75880) | 0.021 | -0.046 | -0.046 | -0.022 | -0.014 | 0.047 | 0.01 | 0.026 | 0.048 | 0.073 | 0.046 | 0.029 | 0.001 | -0.095 | 0 | -0.13 | -0.108 | -0.033 | 0.029 | 0.001
RAB27A (UniProt P51159) | 0.013 | -0.008 | 0.026 | 0.563 (active) | -0.009 | -0.081 | 0.024 | -0.034 | 0.038 | -0.054 | -0.018 | 0.02 | 0.022 | -0.059 | 0.003 | 0.037 | 0.038 | -0.024 | 0.014 | 0.021
RCOR1 (UniProt Q9UKL0) | -0.056 | -0.069 | 0.048 | -0.083 | -0.004 | -0.009 | 0.019 | -0.061 | -0.056 | 0.041 | -0.024 | -0.006 | -0.054 | 0.009 | 0.003 | 0.015 | -0.022 | 0.043 | -0.015 | 0.099
SAR1A (UniProt Q9NR31) | 0.101 | 0.191 | -0.056 | 0.033 | 0.002 | 0.341 | 0.027 | 0.504 (active) | -0.022 | 0.156 | 0.145 | 0.164 | 0.017 | -0.009 | 0.01 | 0.095 | -0.172 | -0.055 | -0.154 | -0.045
R3HCC1 (UniProt Q9Y3T6) | -0.018 | -0.049 | 0 | -0.034 | 0 | 0.089 | 0.006 | 0.044 | 0.002 | 0.08 | -0.023 | 0.012 | 0.043 | 0.011 | -0.049 | -0.014 | -0.058 | -0.036 | 0.003 | 0.038
RAB8B (UniProt Q92930) | 0.065 | -0.018 | 0.034 | 0.037 | 0.098 | -0.289 (active) | 0.003 | -0.013 | 0.088 | -0.079 | -0.136 | -0.011 | -0.038 | -0.033 | -0.096 | -0.035 | 0.075 | 0.019 | 0.099 | 0.029
RIOK3 (UniProt O14730) | 0.026 | -0.032 | -0.031 | 0.021 | -0.007 | -0.009 | -0.008 | 0.036 | -0.021 | 0.008 | 0.017 | -0.027 | -0.05 | -0.076 | 0.002 | -0.063 | 0.008 | 0.01 | 0.009 | 0.014
RPL36AL (UniProt Q969Q0) | 0.05 | 0.031 | 0.216 | 0.01 | -0.033 | -0.038 | 0.047 | -0.131 | 0.137 | 0.003 | 0.034 | 0.038 | 0.094 | 0.055 | 0.04 | 0.329 (active) | 0.058 | 0.01 | -0.026 | -0.009
RNF168 (UniProt Q8IYW5) | -0.034 | 0.063 | 0.027 | -0.015 | 0.037 | 0.002 | -0.088 | -0.008 | -0.212 | -0.036 | 0.144 | 0.085 | 0.064 | -0.186 | 0.006 | -0.019 | 0.016 | -0.009 | -0.02 | 0.018
RNF40 (UniProt O75150) | -0.019 | -0.005 | -0.01 | -0.011 | -0.001 | -0.048 | -0.002 | 0.002 | 0.01 | 0.03 | -0.022 | 0.009 | -0.012 | 0.003 | 0.031 | -0.029 | 0.003 | 0.031 | 0.009 | -0.012
RPS26P11 (UniProt Q5JNZ5) | 0.024 | -0.008 | -0.085 | -0.484 (active) | 0.076 | 0.147 | -0.055 | 0.021 | -0.072 | 0.24 (active) | 0.026 | 0.027 | -0.017 | 0.044 | 0.02 | -0.151 | 0.004 | -0.036 | 0 | -0.004
RIOK1 (UniProt Q9BRS2) | -0.044 | 0.197 | -0.015 | 0.92 (active) | 0.037 | -0.138 | 0.008 | 0.025 | -0.056 | -0.134 | -0.018 | 0.06 | -0.018 | 0.072 | 0.008 | -0.007 | 0.003 | -0.012 | -0.033 | -0.072
